From PubChem BioAssay
GAA glycogen = GAA glycogen-cleavage inhibition or activation; P10253; recombinant GAA, glycogen substrate, Amplex Red glucose oxidase fluorescence; Potency, µM (doses to about 76.4 µM), usual class: inhibitors; hit rate 0.38% among 300,000; AID 2100;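 also: the screen sought inhibitors and activators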
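Recombinant enzyme (4 nM final) with compounds titrated up to 77 uM and bovine liver glycogen (30 ug) in citrate pH 5.0, 0.01% Tween-20, 37 C 40 min. Released glucose detected by Amplex Red/glucose oxidase (Ex 573/Em 610); AC50 from Hill fits.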
GAA inhib = blocks human lysosomal alpha-glucosidase. P10253. Potency, µM (series often up to 76.9 µM), actives largely listed as inhibitors. AID 1466. purified human GAA, 4-MU-alpha-glucoside fluorescence. hit rate 0.005% among 200,000
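Read-out is 4-methylumbelliferone fluorescence (Ex 365/Em 440 nm) after NaOH/glycine stop at pH 10. Enzyme 4 nM, substrate 400 uM, pH 5.0 citrate buffer, 20 min room temperature; AC50 from Hill-equation concentration-response.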
aGal spleen mod = alpha-galactosidase A (human) modulation | P06280 | human spleen homogenate, 4MU-alpha-Gal fluorescence, 40 min | Potency, µM (doses to about 80 µM), usual class: inhibitors | hit rate 0.008% among 240,000
Target sequence (P06280 32-429 limits assumed): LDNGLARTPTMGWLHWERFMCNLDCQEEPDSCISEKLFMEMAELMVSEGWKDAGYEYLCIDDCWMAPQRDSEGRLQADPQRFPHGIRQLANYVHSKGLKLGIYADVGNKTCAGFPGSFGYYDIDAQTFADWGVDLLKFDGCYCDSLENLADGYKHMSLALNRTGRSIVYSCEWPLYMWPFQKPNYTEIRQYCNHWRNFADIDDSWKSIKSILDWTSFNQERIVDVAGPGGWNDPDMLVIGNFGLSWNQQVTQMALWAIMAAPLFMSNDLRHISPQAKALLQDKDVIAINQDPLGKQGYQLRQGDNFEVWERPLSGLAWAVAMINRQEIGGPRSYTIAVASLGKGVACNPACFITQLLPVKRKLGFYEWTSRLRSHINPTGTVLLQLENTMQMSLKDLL
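Human spleen homogenate (1 ug) was the enzyme source, with 4-methylumbelliferyl-alpha-D-galactopyranoside (1 mM final) in pH 5.0 citrate buffer with 0.01% Tween-20. Compounds were titrated; after 40 min at 37C, NaOH/glycine stop, 4-MU fluorescence read; AC50 from Hill fits.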
GLA inh pH 4.5 = inhibitors of human alpha-galactosidase A at pH 4.5. purified enzyme, 4-MU-alpha-Gal fluorescence, pH 4.5. activity change, negative = inhibition, % at 105 µM. AID 1467. 230,000 tested, under 10 active
N370S GC mod = inhibits or activates N370S mutant glucocerebrosidase; N370S GC spleen homogenate, 4MU-glucoside fluorescence; hit rate 0.092% among 330,000; Potency, µM (series often up to 59.4 µM), most hits filed as inhibitors
aGlu spleen mod = lysosomal alpha-glucosidase (human) modulation | P10253 | human spleen homogenate, 4-MU-alpha-glucoside fluorescence | Potency, µM (titrated, usually from 79.9 µM), actives largely listed as inhibitors | hit rate 0.006% among 240,000
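AC50 values come from Hill-equation fits of concentration-response data, normalized to no-enzyme and full-activity controls. Enzyme source: 1 ug human spleen homogenate; 1 mM fluorogenic 4-MU glucoside, pH 5.0 citrate buffer, 37 C, 40 min.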
Hits are given with their value; 0 = inactive; ? = inconclusive; - = no result shown; ! = a repeat was not active; [ ] = dose if it differs, or a comment. Only some compounds are listed: those with a hit (about 0.41% of all), similar ones and a draw of the others. Calls follow the shape of the dose curve; as a rule, active = well fitted curve in the direction sought with a large enough effect; inconclusive = small, poorly fitted or top-dose-only effect, or another doubt; inactive = no such curve, though single readings can be large; an effect the other way counts as inactive or inconclusive.

SMILES | GAA glycogen | GAA inhib | aGal spleen mod | GLA inh pH 4.5 | N370S GC mod | aGlu spleen mod
OC1CCN(C(=S)Nc2ccc(Nc3ccccc3)cc2)CC1 | 3.98µM | 0 | 0 | 0 | 0 | 0
CSc1ccc2c(c1)[C@H](N1CCN(C)CC1)Cc1ccccc1S2 | - | - | 0 | 0 | 12.6µM | 0
CCOC(=O)c1[nH]c2ccc(OC)cc2c1NS(=O)(=O)c1ccc(Cl)s1 | 0 | 0 | 0 | 0 | 0 | 0
C=CCn1c(SCC(=O)c2ccc(O)c(O)c2)nnc1-c1ccccc1OC | 18µM | 0 | 0 | 0 | 0 | 0
Clc1ccc2nc(-c3ccccc3)c(CN3CCOCC3)n2c1 | 0 | 0 | 0 | 0 | 18µM | 0
Cc1ccn2c(NCc3ccc4c(c3)OCO4)c(-c3ccc(O)cc3)nc2c1 | 0 | 0 | 0 | 0 | 13µM | 0
COCCCNC(=S)Nc1ccc(N2CCCCC2)cc1 | 14.1µM | 0 | 0 | 0 | 0 | 0
NCCc1ccc(O)c(O)c1 | 2µM | 0[15.4 µM] | 0 | 0 | 0 | 0
CC(=O)Nc1ccc(N/C=C/C(=O)C(C)(C)C)cc1 | 0 | 0 | 0 | 0 | 0 | 0
Cc1ccc(Nc2c(-c3ccc(N4CCOCC4)cc3)nc3c(C)cccn23)cc1 | 16µM | - | - | - | - | -
CCN(CC)c1ccc(/C=N/Nc2nc(C)cc(C)n2)cc1 | 11µM | - | 0 | 0 | 0 | 0
Nc1nc(N2CCN(C(c3ccccc3)c3ccccc3)CC2)n[nH]1 | ? | 0 | 0 | 0 | 0 | 0
CSc1ccc2c(c1)C(N1CCN(C)CC1)Cc1ccccc1S2 (configuration not stated) | 0 | - | 0 | 0 | 17.8µM! | 0
CO[C@H]1C=CO[C@@]2(C)Oc3c(C)c(O)c4c(O)c(c5c(nc6cc(C)ccn65)c4c3C2=O)NC(=O)C(C)=CC=C[C@H](C)[C@H](O)[C@@H](C)[C@@H](O)[C@@H](C)[C@H](OC(C)=O)[C@@H]1C | 20µM | 0[15.4 µM] | 0 | 0 | 0 | 0
CN(C)c1c(N)c(=O)oc2ccccc12 | ? | 0 | 0 | 0 | 0 | 0
CCOC(=O)Cc1csc(NC(=O)NC2(C(F)(F)F)Oc3cc(Cl)c(Cl)cc3O2)n1 | 8.84µM | 0 | 0 | 0 | 0 | 0
C=CC1=C2C=C(C3CC3)N(CCCCO)C=C2C(=O)C(C)(OC(=O)c2ccco2)C1=O (configuration not stated) | - | - | 0[17.5 µM] | 0 | 0[12.8 µM] | 0[17.4 µM]
COc1ccc(OC)c(NC(=O)c2cc(=O)c3c(C)cc(C)cc3o2)c1 | 0 | - | - | - | - | -
COc1cc(/C=N/Nc2ccccn2)cc(OC)c1O | 18µM | 0 | 0 | 0 | 0 | 0
N#CCCn1c(=O)c(CCc2ccccc2)nc2cnc(Oc3cccc(Cl)c3)nc21 | - | - | 0 | - | 0 | 0
OC(COC(c1ccc(Cl)cc1)c1ccc(Cl)cc1)CN1CCc2ccccc2C1 (configuration not stated) | 0 | 0 | 0 | 0 | 7.9µM | 0
CCOc1ccc2oc(=O)cc(CN3CCN(C(=O)c4ccc(Cl)cc4)CC3)c2c1 | 0 | - | - | - | - | -
COc1ccc(OC)c(N=C2C(=O)Nc3ccccc32)c1 | 31µM | ? | 0 | 0 | 0 | 0
CC(=O)Nc1ccc(S(=O)(=O)N2CCC(C(=O)NCCc3c[nH]c4ccccc34)CC2)cc1 | 0 | - | - | - | 0 | -
COC(=O)c1c(-c2cccs2)csc1NC(=O)c1ccc(Br)cc1 | 0 | - | - | - | - | -
SMILES | GAA glycogen | GAA inhib | aGal spleen mod | GLA inh pH 4.5 | N370S GC mod | aGlu spleen mod
CCOc1ccc(N(CC(=O)Nc2ccc(OC)cc2)S(=O)(=O)c2c(C)[nH]c(=O)[nH]c2=O)cc1 | 0 | 0 | 0 | 0 | ? | 0
Cc1ccc(N2C(=O)C3Sc4[nH]c(=O)sc4C(c4ccccc4)C3C2=O)cc1 (configuration not stated) | 31µM | 0 | 0 | 0 | 0 | 0
CCS(=O)(=O)N1CCCc2cc(C(=O)Nc3cccc(C(C)=O)c3)ccc21 | 35µM | - | - | - | - | -
O=C(O)CC[C@@H](C(=O)O)N1C(=O)c2ccccc2C1=O | 0 | - | 7.9µM! | 0 | 0 | 0
O=C(NCc1cccs1)c1ccc(CSc2nc3ccncc3n2Cc2ccccc2F)cc1 | 0 | - | - | - | - | -
CCCCn1c(=O)c2oc3ccccc3c2n(Cc2ccc(OC)cc2)c1=O | 0 | - | - | - | - | -
Clc1ccc(-c2nc3ccccn3c2CN2CCOCC2)cc1 | 0 | ? | 0 | 0 | 0 | 0
CCC1(c2ccc(O)cc2)NC(=O)N(C)C1=O (configuration not stated) | - | - | 0 | - | 0 | 0
CCNc1ccc(S(=O)(=O)N(C)C)cc1NCC(=O)Nc1ccc(F)c(Cl)c1 | 0 | 0 | 0 | 0 | 7.94µM | 0
N#Cc1c(Cl)cccc1N1CCC(C(N)=O)CC1 | 4.4µM | - | 0 | 0 | 0 | 0
COc1ccc(OC)c(S(=O)(=O)Nc2ccc(O)c3ccccc23)c1 | 14µM | 0 | 0 | 0 | 0 | 0
COc1cc(-c2cc(=O)c3c(O)c(OC)c(OC)c(O)c3o2)ccc1O | 22µM | - | 0 | 0 | 0 | 0
O=C(CN(c1cccc(Br)c1)S(=O)(=O)c1ccccc1)N1CCc2ccccc2C1 | 0 | - | - | - | - | -
CCN(CC)c1cccc(OC2=NS(=O)(=O)c3ccccc32)c1 | 28µM | 0 | 0 | 0 | 0 | 0
CN=c1scc(-c2cccs2)n1/N=C/c1ccc(O)c(O)c1O | ? | ? | 0 | 0 | 0 | 0
COCCNc1ccnc(-c2ccccc2CN(C)C)n1 | - | - | 0 | 0 | 0 | 0
CCCCNC(=O)C1CCN(S(=O)(=O)c2cc(Br)cc3c2N(C(=O)CC)CC3)CC1 | 0 | - | - | - | - | -
Cc1ccc(CNC(=O)Nc2cccs2)cc1 | 28.2µM | 0 | 0 | 0 | 0 | 0
CN1c2ccccc2C(C)(C)[C@]12C=Cc1cc(O)ccc1O2 | 7.9µM | 0 | 0 | 0 | 0 | 0
O=C1OC2(c3cc(I)c(O)c(I)c3Oc3c2cc(I)c(O)c3I)c2c(Cl)c(Cl)c(Cl)c(Cl)c21 | - | - | 0 | - | 0 | 0
Cc1c(NC(=O)/C(C#N)=C/c2ccc(-c3cccc(Cl)c3)o2)c(=O)n(-c2ccccc2)n1C | 0 | ? | 0 | 0 | 0 | 0
C=CCn1c2ccccc2c2nnc(SCC(=O)NC(C(=O)OC)C(C)C)nc21 (configuration not stated) | 0 | 0 | 39.8µM | 0 | 0 | 0
COc1ccc(NCC(=O)Nc2ccc(Br)cc2F)c(OC)c1 | 40µM | 0 | 0 | 0 | 0 | 0
COC(=O)CC[C@@H](C(=O)O)N1C(=O)c2ccccc2C1=O | 0 | 0 | 0 | 0 | 0 | 0
COc1ccccc1CC(=O)Nc1ccc2nc(Nc3cccc(C(F)(F)F)c3)cc(C)c2c1 | 0 | - | - | - | - | -
O=C(NC(=S)N1CCN(c2ccc(O)cc2)CC1)c1cccs1 | 10µM | - | 0 | 0 | 0 | 0
Cc1c(O)ccc(/C=N/Nc2nc(-c3cccnc3)nc3ccccc23)c1O | 35.5µM | 0 | 0 | 0 | ? | 0
